# Assay results reported in PubChem BioAssay.
# Calls of active or inactive are those of the source.
# Legend:
# Albumin (Bos taurus) = Albumin (Bos taurus) (UniProt P02769); assay: bovine serum albumin binders on microarray, profiling panel, artefact control for SMM control protein annotation, biochemical, small-molecule microarray, Alexa647 label, 635/667 nm fluorescence (AID 1118); details: BSA-A647 binding, fluorescence 635 nm, higher = more signal;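 also: score merges 667 nm emission intensity and signal-to-noise per printed compound spot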
# Albumin (Bos taurus), sequence (P02769 whole entry, looked up): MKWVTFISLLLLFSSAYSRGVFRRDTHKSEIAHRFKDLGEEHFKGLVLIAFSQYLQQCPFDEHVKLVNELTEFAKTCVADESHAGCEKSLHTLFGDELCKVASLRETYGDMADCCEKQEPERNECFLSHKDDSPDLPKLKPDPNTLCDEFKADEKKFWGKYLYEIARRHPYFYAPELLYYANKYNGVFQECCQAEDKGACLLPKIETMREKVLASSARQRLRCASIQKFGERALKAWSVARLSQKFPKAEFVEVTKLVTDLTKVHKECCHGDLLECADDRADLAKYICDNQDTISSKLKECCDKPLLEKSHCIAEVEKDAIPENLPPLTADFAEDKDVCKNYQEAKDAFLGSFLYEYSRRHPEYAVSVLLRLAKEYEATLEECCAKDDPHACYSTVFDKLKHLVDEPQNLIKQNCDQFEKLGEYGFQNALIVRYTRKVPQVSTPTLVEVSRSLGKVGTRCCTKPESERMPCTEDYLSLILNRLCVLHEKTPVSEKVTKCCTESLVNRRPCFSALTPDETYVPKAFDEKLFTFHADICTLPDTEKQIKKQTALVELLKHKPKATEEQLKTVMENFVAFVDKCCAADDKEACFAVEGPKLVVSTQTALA
# [1] = small-molecule microarray binders of probe aXIP, primary screen, biochemical, NeuroSMM set, 635/667 nm fluorescence (AID 1119); details: higher = more signal, called active from +8 up or from −8 down;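 also: probe is the protein aXip251-270 applied at 1 µg/mL to compound-printed slides; binding of probe to printed compounds measured as 667 nm fluorescence plus signal to noise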
# [2] = small-molecule binders of probe aNOTCH3, primary screen, biochemical, small-molecule microarray, 635/667 nm fluorescence (AID 1120); details: higher = more signal;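 also: probe is a biotin-tagged antibody raised against NOTCH3 rather than NOTCH3 protein; score merges spot fluorescence near 667 nm with spot signal to noise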
# [3] = small-molecule binders of probe aNOTCH2, primary screen, biochemical, small-molecule microarray, 635/667 nm fluorescence (AID 1121); details: higher = more signal;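 also: score merges feature fluorescence read at 667 nm with its signal to noise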
# [4] = target: Carbonic anhydrase 2 (Homo sapiens) (UniProt P00918); assay: CAII small-molecule binders, profiling panel, biochemical, small-molecule microarray, Alexa647-labelled CAII (AID 1122); details: CAII-A647 binding fluorescence, higher = more signal
# [5] = COS7 lysate on small-molecule microarray, probe aHis, 635 nm (AID 1123); details: COS7 cell lysate, fluorescence, higher = more signal;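 also: z-score combines 667nm fluorescence intensity with signal-to-noise per printed compound spot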
# [6] = compound binding in COS7 lysate, probe aLAP1, primary screen, cell lysate, small-molecule microarray (AID 1124); details: probe aLAP1, fluorescence, higher = more signal;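 also: lysate comes from COS7 cells expressing LAP1 and is applied at 0.3 µg/mL; score merges spot fluorescence near 667 nm with signal-to-noise over triplicate slides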
# Sam68 (KHDRBS1) = assay: Sam68 small-molecule binders, primary screen, biochemical, small-molecule microarray, 635 nm fluorescence (AID 1125); details: small-molecule microarray binding, higher = more signal;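 also: score merges 667 nm channel intensity with signal to noise over triplicate slides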
# [7] = system: Chordin-like protein 2 (CHRDL2); assay: CHRDL2 small-molecule binders, primary screen, biochemical, small-molecule microarray, 635 nm fluorescence (AID 1126); details: small-molecule microarray binding, fluorescence 635 nm; higher = more signal;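 also: printed compound slides probed with Chrdl2 protein at 4 µg/mL for 1 h at 4 C; score merges 667 nm emission intensity with signal to noise over three replicate slides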
# [8] = target: Concanavalin-A (Canavalia ensiformis) (UniProt P02866); assay: ConA small-molecule binders, primary screen, artefact control for SMM control protein annotation, biochemical, small-molecule microarray, Alexa647 label, 635 nm (AID 1127); details: ConA-A647 binding fluorescence, higher = more signal;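 also: z combines 667 nm emission intensity with signal-to-noise across three replicate slides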
# Concanavalin-A (Canavalia ensiformis), sequence (P02866 whole entry, looked up): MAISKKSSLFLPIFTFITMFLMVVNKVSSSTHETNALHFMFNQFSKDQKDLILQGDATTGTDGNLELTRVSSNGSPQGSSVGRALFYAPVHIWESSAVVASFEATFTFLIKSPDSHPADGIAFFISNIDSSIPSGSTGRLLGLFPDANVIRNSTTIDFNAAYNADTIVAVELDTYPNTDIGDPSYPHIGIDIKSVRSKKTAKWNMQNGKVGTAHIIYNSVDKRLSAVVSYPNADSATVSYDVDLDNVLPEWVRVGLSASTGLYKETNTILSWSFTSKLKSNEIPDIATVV
Structure (SMILES),composite z-score (Albumin (Bos taurus)),composite Z-score [1],composite z-score [2],composite z-score [3],composite z-score [4],composite z-score [5],composite z-score [6],composite z-score (Sam68 (KHDRBS1)),composite z-score [7],composite z-score [8]
C=CC(=C)C1=CCO[C@@H]1[C@H]1CCCN1S(=O)(=O)c1ccccc1[N+](=O)[O-],0.656,0.0499 (inactive),0.117,-0.0926,0.481,0.158,-0.262,0.471,1.04,1.1
CC(C)N1C(=O)[C@@]2(c3ccc([N+](=O)[O-])cc3)CC(=O)N(CC34CC5CC(CC(C5)C3)C4)[C@@H]2c2ccc(CO)cc21,-0.747,-0.0775 (inactive),0.49,-0.237,-0.531,0.773,0.632,-0.507,-1.27,0.134
COC(=O)C1=CC(CCCO)=CC(C2CC2)N(Cc2sc3ccccc3c2Cl)C=C1C(=O)OC (stereo not given),0.932,0.408 (inactive),0.224,-0.0209,0.817,1.55,1.01,1.3,-0.236,0.949
CCOC(=O)C1=CCC(c2ccc([N+](=O)[O-])cc2)N(S(=O)(=O)c2ccc(C)cc2)C1 (stereo not given),0.261,0.448 (inactive),0.0351,-0.0439,0.408,1.12,0.279,0.377,-0.0439,0.666
O=C1OCCC/C=C\[C@H]2OC34C=CCN(Cn5nnc6ccccc65)C(=O)[C@H]3N(CCCCCO)C(=O)[C@@H]4C12 (stereo not given in full),0.743,-0.263 (inactive),-0.267,-0.14,0.881,0.0505,-0.477,-0.445,-0.977,-0.702
CN(C)C(=O)[C@@]1(CCC(=O)OC(C)(C)C)N=C(c2ccc(OCCCO)cc2)O[C@H]1c1ccccc1,0.955,0.58 (inactive),0.519,-0.0125,0.842,3.16,0.55,0.926,-0.719,0.683
CC(C)C(=C=CC[C@@H](O)c1ccccc1OCCO)C[C@@H](O)c1ccccn1,0.0682,-0.776 (inactive),-0.0847,-0.111,0.738,0.287,-0.0744,0.95,-0.0374,0.451
COC(=O)c1c(CC[C@@H](CO)NC(=O)N[C@@H](Cc2ccccc2)Cn2cc(C3(O)CCCCC3)nn2)oc(C(C)=O)c1C(=O)OC,0.357,-0.0293 (inactive),0.0893,-0.0942,0.253,0.287,-0.0804,1.29,0.625,0.82
COC(=O)[C@@]1(Cc2ccc(OC)cc2)[C@H]2c3cc(C(=O)N(C)C)n(Cc4c(OC)[nH]cc(C)c4=O)c3C[C@H]2CN1C(=O)c1ccccc1,0.589,0.0562 (inactive),1.04,0.107,0.881,1.57,-0.155,-0.0964,-0.218,-0.172
Cc1ccc(S[C@]2(C(=O)NCc3ccccc3)CC(=O)N(Cc3ccccc3)[C@@H]2c2ccc(CO)cc2)cc1,-0.398,0.115 (inactive),-0.25,-0.149,0.654,1.86,0.569,0.176,-0.525,0.423
COc1ccc(C#Cc2ccc3c(c2)[C@]2(C(=O)N3)[C@H](c3ccc(O)cc3)N3[C@H](c4ccccc4)[C@H](c4ccccc4)OC(=O)[C@H]3[C@@H]2C(=O)NC[C@H](O)c2ccccc2)cc1,0.363,-0.118 (inactive),0.0319,-0.189,0.295,2.78,0.0766,0.81,0.0813,1.17
CCCNC(=O)[C@@]1(c2ccc([N+](=O)[O-])cc2)CC(=O)N(CC23CC4CC(CC(C4)C2)C3)[C@@H]1c1ccc(CO)cc1,-0.161,-0.639 (inactive),-0.255,-0.168,0.716,1.08,1.88,0.591,-0.0438,0.531
C=CC[C@]1(C(=O)N2CCOCC2)N=C(c2ccc(OCCCO)cc2)O[C@H]1c1ccccc1,0.758,-0.128 (inactive),0.0225,-0.0906,0.785,3.15,0.446,0.618,-0.0547,1.09
CC(=O)C1=CCC(c2ccccc2)N(S(=O)(=O)c2ccc(C)cc2)C1 (stereo not given),0.632,-0.685 (inactive),0.101,-0.0439,0.66,2.5,0.763,0.579,0.725,0.789
[N-]=[N+]=NCc1ccccc1C[C@]1(C(=O)O)N=C(c2ccc(OCCCO)cc2)O[C@H]1c1ccccc1,0.954,-0.37 (inactive),-0.0414,-0.0633,0.685,1.79,0.249,0.52,-0.741,1.11
CN1C=C(C(=O)OCCS(C)(=O)=O)C(C(=O)OCCS(C)(=O)=O)=CC(CCCO)=CC1C1CC1 (stereo not given),0.846,-0.561 (inactive),-0.0613,-0.108,0.826,0.606,-0.0075,-0.0704,-0.705,0.183
CCOC(=O)C[C@H]1[C@H](OC(=O)Cc2ccc3c(c2)OCO3)[C@@H](NC(=O)c2ccc(-c3ccccc3)cc2)c2cc(OCCCO)ccc2N1C(=O)c1ccccc1,0.731,0.133 (inactive),0.0316,-0.0649,0.364,0.341,-0.202,0.792,0.379,0.645
O=C1C[C@]2(c3ccc([N+](=O)[O-])cc3)C(=O)N(CC(F)(F)F)c3cc(CO)ccc3[C@H]2N1CC12CC3CC(CC(C3)C1)C2,-0.0746,-0.171 (inactive),-0.0362,-0.168,0.499,1.15,-0.221,-0.0575,0.167,0.556
CCN(CC)c1ccc(N2CC=CC34O[C@@H]5C=CCCOC(=O)C5[C@H]3C(=O)N(CCCCCO)[C@@H]4C2=O)cc1 (stereo not given in full),-0.515,1.07 (inactive),0.0522,0.396,0.285,0.395,0.483,0.13,-0.218,-0.459
Cc1ccc(S[C@]2(C(=O)NCCN3CCOCC3)CC(=O)N(Cc3cc(C(F)(F)F)cc(C(F)(F)F)c3)[C@@H]2c2ccc(CO)cc2I)cc1,0.59,-1.18 (inactive),-0.214,-0.164,0.661,0.373,-0.0586,0.134,-1.16,-0.13
[N-]=[N+]=Nc1ccccc1[C@@H]1OC(c2ccc(OCCCO)cc2)=N[C@]1(CCS(=O)(=O)c1ccccc1)C(=O)N1CCOCC1,0.815,0.167 (inactive),0.287,0.0263,0.618,2.89,0.483,1.29,-0.535,1.1
CCCCCN1CC=CC23O[C@@H]4C=CCOC(=O)[C@@H]4[C@H]2C(=O)N(CCCO)[C@@H]3C1=O (stereo not given in full),1.02,1.01 (inactive),-0.245,-0.155,0.851,2.39,0.937,1.28,-0.205,0.221
COc1ccc([Si](C)(C)[C@@H]2[C@@H](CCn3cc([C@H](O)c4ccccc4)nn3)O[C@]3(C(=O)N(Cc4cccc(N5CCOC5=O)c4)c4ccccc43)[C@H]2C)cc1,-0.424,0.25 (inactive),-0.259,-0.175,-0.208,-0.359,-0.0364,-0.217,-1.14,-0.348
CCCCC=C[C@@H](NC(=O)c1ccco1)c1ccccc1,0.844,-0.474 (inactive),-0.0947,-0.0419,-0.406,0.0455,-0.358,-0.708,-0.134,1.01
CCCCCN1CC=CC23O[C@@H]4/C=C\CCC(C)OC(=O)C4[C@H]2C(=O)N(CCCCCO)[C@@H]3C1=O (stereo not given in full),-0.299,-0.127 (inactive),-0.149,-0.144,0.685,-0.389,-0.29,-1.09,-0.793,-0.541
Cc1c(NC(=O)CC#N)c(=O)n(-c2ccccc2)n1C,0.407,0.676 (inactive),0.0876,-0.193,-0.064,0.0776,0.037,0.529,0.563,0.0636
COc1ccc([Si](C)(C)[C@@H]2[C@@H](CC(=O)N(CCO)Cc3ccccc3)O[C@]3(C(=O)N(C)c4ccccc43)[C@H]2C)cc1,0.751,0.26 (inactive),0.0964,0.0022,0.516,0.855,0.0123,1.31,1.43,1.12
COC(=O)[C@@]1(Cc2ccc(OC)cc2)[C@H]2c3cc(C(=O)N4CCCC4)n(Cc4cc(F)cc5c4OCOC5)c3C[C@H]2CN1C(=O)c1ccccc1,0.161,-0.0345 (inactive),0.58,0.38,0.916,2.39,-0.429,-0.0061,-0.974,0.693
COc1ccc([Si](C)(C)[C@H]2[C@H](CC(=O)N(CCO)Cc3ccccc3)O[C@@]3(C(=O)N(Cc4cccc(N5CCC5=O)c4)c4ccccc43)[C@@H]2C)cc1,0.378,4.59 (inactive),-0.0802,-0.154,0.454,1.12,0.782,1.01,1.1,1.11
CC(C)C[C@@H]1NC(=O)[C@H]2C[C@@H](C(=O)NCCCCCNC(=O)CS)[C@@H](c3cccc(OCCO)c3)N2C1=O,0.258,-0.014 (inactive),0.191,-0.0358,0.561,1.32,0.438,1.3,1.39,1
